Source: PubChem BioAssay (NCATS)
“And” between values parts separate entries of the source, which are not always exact repeats. Identical values can stand only once. Records with an inconclusive call do not appear. A structure can be active in one record and inactive in another. Unmarked numbers belong to inactive results. The source made the active and inactive calls. Unless noted, the call rests on the fitted dose curve; in most records, active means well fitted curve in the direction sought with a large enough effect; inconclusive means small, poorly fitted or top-dose-only effect, or another doubt; inactive means no such curve, though single readings can be large; an effect the other way counts as inactive or inconclusive.

How the values were obtained:
[1] = target: Cellular tumor antigen p53 (Homo sapiens) (UniProt P04637); test: Primary qHTS for small molecule compounds that upregulate eGFP-tagged delta133p53alpha (in N-terminal) cells. (AID 2060322); conditions: NCI-H358 eGFP-delta133p53alpha fluorescence, 24 h; activation: hits give high values; further: nearly all actives have a fitted effect of over 75% in size; further: potency means the concentration at half of the fitted maximal effect;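 on activation: series mostly up to about 56 µM; 0% = DMSO vehicle and 100% = reference activator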
Method in brief: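 NCI-H358 cells pre-induced 24 h with 10 ng/ml doxycycline to express N-terminal eGFP-delta133p53alpha, then dosed 24 h at 37C without doxycycline; fixed, Hoechst-stained, GFP intensity by laser scanning cytometry, normalized to DMSO (0%) and 57.5 uM 5-azacytidine (100%).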

[2] = target: Cellular tumor antigen p53 (Homo sapiens) (UniProt P04637); test: Primary qHTS for small molecule compounds that upregulate eGFP-tagged delta133p53alpha (in C-terminal) cells. (AID 2060324); further: potency means the concentration at half of the fitted maximal effect
Method in brief: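 C-terminal eGFP-tagged delta133p53alpha NCI-H358 line; dox-induced (100 ng/ml, 24 h) then plated without dox; compounds pinned in titration, 24 h 37 °C/5% CO2; PFA fix, Hoechst nuclei; GFP by LSC.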

[3] = target: Aldehyde dehydrogenase, mitochondrial (Homo sapiens) (UniProt P05091); test: qHTS for Inhibitors of the Aldehyde Dehydrogenase Family (ALDH2) Validation screens (AID 2061302; active means well fitted inhibition curve with a large enough effect; title and protocol of this record describe different tests; further: potency means the concentration at half of the fitted maximal effect)
[4] = BET inhibitor-based combinations targeting novel dependencies in MECOM-rearranged (r) AML: OCI-AML3 cell line (AID 2202232); conditions: Potency: OCI-AML3 viability; further: nearly all actives have a fitted effect of over 35% in size; further: potency means the concentration at half of the fitted maximal effect
Method in brief: (§1)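 Viability of cells (500 per well) is scored by luminescent CellTiter-Glo at 48 hr post-dosing. Eleven-point titrations are normalized to DMSO and empty controls and reduced to AUC values.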

[5] = BET inhibitor-based combinations targeting novel dependencies in MECOM-rearranged (r) AML: MV-4-11 cell line (AID 2202233); further: potency means the concentration at half of the fitted maximal effect; nearly all actives have a fitted effect of over 45% in size
Method in brief: (§2)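 Using pin-tool transfer, drugs were added in 11 doses to cells (500/well), incubated 48 hr, and assessed with CellTiter-Glo. Z-AUC is a mean-centring transformation applied separately to each screened line.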

[6] = BET inhibitor-based combinations targeting novel dependencies in MECOM-rearranged (r) AML: HNT-34 cell line (AID 2202234); further: potency means the concentration at half of the fitted maximal effect; nearly all actives have a fitted effect of over 35% in size
Method in brief: as §2

[7] = BET inhibitor-based combinations targeting novel dependencies in MECOM-rearranged (r) AML: UCSD-AML1 cell line (AID 2202235); further: nearly all actives have a fitted effect of over 40% in size; further: potency means the concentration at half of the fitted maximal effect
Method in brief: as §2

[8] = BET inhibitor-based combinations targeting novel dependencies in MECOM-rearranged (r) AML: AML-191 cell line (AID 2202236; further: nearly all actives have a fitted effect of over 35% in size; further: potency means the concentration at half of the fitted maximal effect)
Method in brief: as §1

[9] = target: Aldehyde dehydrogenase, mitochondrial (Homo sapiens) (UniProt P05091); test: qHTS for Inhibitors of the Aldehyde Dehydrogenase Family (ALDH2) Primary screen (AID 2061308);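 further: plate controls were vehicle for no effect and reference inhibitor for full effect; nearly all actives have a fitted effect of over 55% in size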
[10] = target: Retinaldehyde dehydrogenase 3 (Homo sapiens) (UniProt P47895); test: qHTS for Inhibitors of the Aldehyde Dehydrogenase Family (ALDH1A3) Validation screen (AID 2061312); further: on the % scale 0 is the no-effect control and ±100 the full control effect; nearly all actives have a fitted effect of over 45% in size
[11] = target: Retinaldehyde dehydrogenase 3 (Homo sapiens) (UniProt P47895); test: qHTS for Inhibitors of the Aldehyde Dehydrogenase Family (ALDH1A3) Primary screen (AID 2061315);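 further: plate controls were DMSO vehicle for no effect and reference inhibitor for full effect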
[12] = BET inhibitor-based combinations targeting novel dependencies in MECOM-rearranged (r) AML: SET-2 cell line (AID 2202231); conditions: SET-2 AML cells viability, CellTiter-Glo luminescence, 48 h; viability: hits give low values, concentration not given here; further: potency means the concentration at half of the fitted maximal effect; nearly all actives have a fitted effect of over 35% in size
Method in brief: as §1

[13] = BET inhibitor-based combinations targeting novel dependencies in MECOM-rearranged (r) AML: AML-194 cell line (AID 2202237; further: potency means the concentration at half of the fitted maximal effect; nearly all actives have a fitted effect of over 40% in size)
Method in brief: as §1

Cellular tumor antigen p53 (Homo sapiens), sequence (P04637 whole entry, looked up): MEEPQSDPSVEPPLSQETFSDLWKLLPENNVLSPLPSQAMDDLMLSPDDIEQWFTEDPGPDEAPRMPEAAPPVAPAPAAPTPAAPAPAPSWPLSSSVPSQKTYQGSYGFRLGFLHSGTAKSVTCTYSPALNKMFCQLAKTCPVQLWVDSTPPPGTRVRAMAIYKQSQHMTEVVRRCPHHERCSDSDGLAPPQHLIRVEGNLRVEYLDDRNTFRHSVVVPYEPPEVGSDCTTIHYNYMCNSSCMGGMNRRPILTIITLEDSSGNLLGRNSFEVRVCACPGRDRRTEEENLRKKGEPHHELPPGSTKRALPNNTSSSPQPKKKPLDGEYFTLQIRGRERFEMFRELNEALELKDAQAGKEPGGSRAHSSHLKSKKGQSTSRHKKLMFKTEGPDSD

For `CN1C[C@H](CNC(=O)OCc2ccccc2)C[C@@H]2c3cccc4c3c(cn4C)C[C@H]21`, the activation [1] was -6.69% and -23.9%, the Potency [2] was “inactive” and the Potency [3] was “inactive”.

With `Cn1cnc(CCN)c1` the activation [1] was -2.51% and the Potency [2] was “inactive”.

Work on `Nc1ccc([N+](=O)[O-])cc1` yielded an activation [1] of 28.8%.

In the case of `C[C@@H]1O[C@@H](O[C@@H]2C=C3CC[C@@H]4[C@@H](CC[C@]5(C)[C@H](c6ccc(=O)oc6)CC[C@@]45O)[C@@]3(C)CC2)[C@H](O)[C@H](O)[C@H]1O`, the activation [1] is reported as -11.3%.

In the case of `Cn1cc(C2=C(c3cn(C4CCN(Cc5ccccn5)CC4)c4ccccc34)C(=O)NC2=O)c2ccccc21`, the Potency [1] is reported as 21.7 µM (active), the activation [1] is reported as 38.7% and the Potency [4] is reported as “inactive”. The Potency [5] was 4.68 µM (active), the Potency [6] was 5.25 µM (active) and the Potency [7] was “inactive”.

For `OCCCBr`, the activation [1] was -36.8%.

For `C[C@]12CC[C@H]3[C@@H](CCC4=CC(=O)CC[C@@H]43)[C@@H]1CC[C@@H]2OC(=O)CCc1ccccc1`, the activation [1] was 2.51%.

`CC(Cc1ccccc1)N(C)Cc1ccco1` (configuration not stated) showed an activation [1] of -11.7%.

`CC1(C)C(C=C(Cl)Cl)C1C(=O)OC(C#N)c1cccc(Oc2ccccc2)c1` (configuration not stated) gave an activation [1] of -23.2%.

For `COc1ccc2c(c1OC)CN1CCc3cc4c(cc3C1C2)OCO4` (configuration not stated), the Potency [1] was 34.3 µM (active) and the activation [1] was 26.6%.

`CN(C)CCc1c[nH]c2cccc(O)c12` gave an activation [1] of 15.3%.

For `CN(C)[C@@H]1C(=O)C(C(N)=O)=C(O)[C@@]2(O)C(=O)C3=C(O)c4c(O)cccc4[C@@](C)(O)[C@H]3C[C@@H]12`, the Potency [1] was 21.9 µM (active), the activation [1] was -14.3% and the Potency [4] was “inactive”. For the same compound, the Potency [7] was “inactive” and the Potency [8] was “inactive”.

Compound `CCC(C(N)=O)N1CCCC1=O` (configuration not stated) has an activation [1] of -3.35%.

Compound `C[C@]12CCC(=O)C(O)=C1CC[C@@H]1[C@H]3CCC(=O)[C@@]3(C)CC[C@@H]12` has an activation [1] of -8.48%.

Work on `COc1cc(CC(C)N)cc(OC)c1OC` (configuration not stated) yielded an activation [1] of -10.7%.

With `O=c1[nH]c2ccccc2n1C1CCN(CCCC(c2ccc(F)cc2)c2ccc(F)cc2)CC1` the Potency [1] was 26.9 µM (active), the activation [1] was -35.4% and the Potency [3] was “inactive”. For the same compound, the Potency [9] was “inactive”, the Potency [10] was “inactive” and the Potency [11] was “inactive”.

`C[C@]12CCC(=O)C=C1CC[C@@H]1[C@@H]2CC[C@]2(C)C(=O)CC[C@@H]12` showed an activation [1] of 7.34%.

For `CC[C@@H](CO)NC(=O)[C@@H]1C=C2c3cccc4[nH]cc(c34)C[C@H]2N(C)C1`, the activation [1] was -0.565% and -21.9% and the Potency [2] was “inactive”.

Work on `Nc1nc(N)nc(NC2CC2)n1` yielded an activation [1] of 5.02%.

For `CN1CCN(c2ccc([N+](=O)[O-])c3no[n+]([O-])c23)CC1`, the Potency [1] was 21.3 µM (active), the activation [1] was 8.01% and the Potency [11] was “inactive”.

In the case of `COc1ccccc1N1CCNCC1`, the activation [1] is reported as -15.9% and 0.526%, the Potency [2] is reported as “inactive” and the Potency [3] is reported as “inactive”.

With `Cc1[nH]nc2ccc(-c3cncc(OC[C@@H](N)Cc4c[nH]c5ccccc45)c3)cc12` the Potency [1] was 8.63 µM (active), the activation [1] was 8.93% and the Potency [9] was “inactive”. The Potency [11] was “inactive”, the Potency [12] was 1.05 µM (active) and the Potency [7] was 468 nM (active). For the same compound, the Potency [8] was 0.833 µM (active) and the Potency [13] was 0.934 µM (active).

With `CCC(=O)CCCCC[C@@H]1NC(=O)[C@H]2CCCCN2C(=O)[C@H]([C@@H](C)CC)NC(=O)[C@H](Cc2cn(OC)c3ccccc23)NC1=O` the activation [1] was -11.2%.

With `CCN1CCN(C(=O)Cc2ccc(Nc3ncc(F)c(Nc4ccc(C(=O)Nc5ccccc5Cl)cc4)n3)cc2)CC1` the Potency [1] was 4.78 µM (active), the activation [1] was 33.8% and the Potency [9] was “inactive”. For the same compound, the Potency [11] was “inactive”, the Potency [4] was 2.95 µM (active) and the Potency [5] was 1.48 µM (active). The Potency [8] was 6.61 µM (active) and the Potency [13] was 7.42 µM (active).

Compound `Nc1ccccc1` has an activation [1] of -8.47%.

Work on `CC(C(=O)c1ccccc1)N(C)C` (configuration not stated) yielded an activation [1] of 22.6%.

In the case of `NC(Cc1cc(O)c(O)cc1O)C(=O)O` (configuration not stated), the activation [1] is reported as -19.2% and the Potency [2] is reported as “inactive”.

For `c1ccc(CCCN2CCN(CCOC(c3ccccc3)c3ccccc3)CC2)cc1`, the activation [1] was 1.41% and -30.2% and the Potency [2] was “inactive”.

In the case of `N#C/C(=C/c1ccc(O)c(O)c1)C(N)=S`, the activation [1] is reported as -33.2% and the Potency [2] is reported as “inactive”.

In the case of `CN(C)CCc1c[nH]c2cccc(OP(=O)(O)O)c12`, the activation [1] is reported as -1.69%.

In the case of `CCCCOC(=O)c1ccccc1C(=O)OCc1ccccc1`, the activation [1] is reported as -2.82%.

For `O=C(Cc1ccc(Cl)c(Cl)c1)N1CCCCC1CN1CCCC1` (configuration not stated), the activation [1] was -15.5% and the Potency [2] was “inactive”.

In the case of `CCOC(=O)c1cncn1[C@H](C)c1ccccc1`, the activation [1] is reported as -12.5%.

Work on `COC(=O)[C@@H](N)CCCN/C(N)=N/[N+](=O)[O-]` yielded an activation [1] of -1.69%.

With `CC1=NN=C(c2ccc(N)cc2)c2cc3c(cc2C1)OCO3` the Potency [1] was 9.68 µM (active), the activation [1] was 6.58% and the Potency [2] was 21.3 µM (active). For the same compound, the Potency [3] was 8.91 µM (active).

In the case of `C#CCN[C@H](C)Cc1ccccc1`, the activation [1] is reported as 4.01%, the Potency [2] is reported as “inactive” and the Potency [3] is reported as “inactive”.

For `N#CCCN`, the activation [1] was 1.42%, the Potency [2] was “inactive” and the Potency [3] was “inactive”.

In the case of `CO[C@H]1CC=C2CCN3CCC4=C(CC(=O)OC4)[C@]23C1`, the activation [1] is reported as -25.9% and the Potency [2] is reported as “inactive”.

Compound `CCOP(=O)(NC(C)C)Oc1ccc(SC)c(C)c1` (configuration not stated) has an activation [1] of 10.7%.

For `CC(C)=CCOc1c2occc2cc2ccc(=O)oc12`, the activation [1] was -10.9% and -24.3%, the Potency [2] was “inactive” and the Potency [3] was “inactive”. The Potency [10] was “inactive”.

For `c1ccc2c(N3CCNCC3)cccc2c1`, the activation [1] was -14.7%, the Potency [2] was “inactive” and the Potency [3] was “inactive”.

In the case of `NCCc1c[nH]c2ccccc12`, the activation [1] is reported as -5.39%, the Potency [2] is reported as “inactive” and the Potency [3] is reported as “inactive”. The Potency [10] was “inactive”.

With `O=S1(=O)N(CCN2CC=C(c3c[nH]c4cc(F)ccc34)CC2)c2cccc3c2N1CCC3` the activation [1] was 24.1%, the Potency [2] was “inactive” and the Potency [3] was “inactive”. For the same compound, the Potency [10] was “inactive”.

For `CN1C2CCC1CC(OC(c1ccccc1)c1ccccc1N)C2` (configuration not stated), the activation [1] was -67.5%, the Potency [2] was “inactive” and the Potency [3] was “inactive”. For the same compound, the Potency [10] was “inactive”.
